Tests used:
Experiment in all cases: log2 ratio of Biotin-Ahx-Ub-VS probe labelling (fragment/DMSO); higher = less target engagement (more negative = stronger competition), active = hit call of the paper (q ≤ 0.05, log2 ratio ≤ -1)
Settings in all cases: compound concentration: 200 uM; treatment time: 3 h
USP19 = target: T1, USP19 (UniProt O94966)
T1 sequence (whole entry): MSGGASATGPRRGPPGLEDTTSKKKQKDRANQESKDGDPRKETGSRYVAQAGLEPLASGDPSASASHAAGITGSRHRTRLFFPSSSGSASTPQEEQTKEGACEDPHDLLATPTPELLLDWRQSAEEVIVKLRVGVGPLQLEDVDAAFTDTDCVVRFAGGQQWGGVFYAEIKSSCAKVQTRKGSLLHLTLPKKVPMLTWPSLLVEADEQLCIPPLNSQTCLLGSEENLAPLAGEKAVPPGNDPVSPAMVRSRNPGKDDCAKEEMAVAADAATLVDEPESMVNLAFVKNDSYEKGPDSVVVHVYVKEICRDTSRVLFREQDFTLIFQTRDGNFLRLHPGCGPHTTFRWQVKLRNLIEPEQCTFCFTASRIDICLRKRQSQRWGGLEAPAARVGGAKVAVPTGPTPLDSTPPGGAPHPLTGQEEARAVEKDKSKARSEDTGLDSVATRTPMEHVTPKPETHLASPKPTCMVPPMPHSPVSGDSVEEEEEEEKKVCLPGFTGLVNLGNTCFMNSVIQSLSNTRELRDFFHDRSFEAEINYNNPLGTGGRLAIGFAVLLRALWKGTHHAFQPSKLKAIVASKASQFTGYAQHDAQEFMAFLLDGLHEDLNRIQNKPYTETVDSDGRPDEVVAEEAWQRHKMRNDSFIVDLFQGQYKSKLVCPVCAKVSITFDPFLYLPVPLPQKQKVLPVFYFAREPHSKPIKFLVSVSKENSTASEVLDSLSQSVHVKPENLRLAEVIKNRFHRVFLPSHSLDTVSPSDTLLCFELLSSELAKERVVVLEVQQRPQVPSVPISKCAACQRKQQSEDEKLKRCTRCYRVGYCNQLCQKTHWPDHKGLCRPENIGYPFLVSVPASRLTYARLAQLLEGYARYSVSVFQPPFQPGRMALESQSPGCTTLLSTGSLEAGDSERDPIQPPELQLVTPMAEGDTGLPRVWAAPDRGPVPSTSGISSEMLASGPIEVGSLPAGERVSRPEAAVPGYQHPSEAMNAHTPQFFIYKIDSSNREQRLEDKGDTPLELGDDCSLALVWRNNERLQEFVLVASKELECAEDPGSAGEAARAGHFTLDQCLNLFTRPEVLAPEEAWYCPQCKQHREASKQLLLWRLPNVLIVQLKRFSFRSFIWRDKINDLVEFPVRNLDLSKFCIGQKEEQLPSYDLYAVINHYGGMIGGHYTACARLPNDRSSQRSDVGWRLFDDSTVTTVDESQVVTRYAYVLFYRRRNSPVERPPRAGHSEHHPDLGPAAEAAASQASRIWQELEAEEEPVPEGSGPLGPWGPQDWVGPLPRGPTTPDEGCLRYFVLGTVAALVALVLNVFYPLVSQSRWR
In short: (§1)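 Labelling with Biotin-Ahx-Ub-VS (0.5 µM final, 1 h) followed a 3 h triplicate treatment of HEK293T lysate (495 µg per sample, Tris/CHAPS/IGEPAL buffer with protease inhibitors) with fragment at 200 µM or vehicle. Labelled DUBs were NeutrAvidin-enriched, digested with LysC and trypsin, and run by diaPASEF LC-MS/MS. The values, average log2 fragment/vehicle ratios by unpaired t-test, come from global-median-normalised Spectronaut label-free quantities. Proteins with ≥2 unique peptides were used.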

USP24 = USP24 (UniProt Q9UPU5)
In short: as §1

USP25 = target: T2, USP25 (UniProt Q9UHP3)
T2 sequence (whole entry): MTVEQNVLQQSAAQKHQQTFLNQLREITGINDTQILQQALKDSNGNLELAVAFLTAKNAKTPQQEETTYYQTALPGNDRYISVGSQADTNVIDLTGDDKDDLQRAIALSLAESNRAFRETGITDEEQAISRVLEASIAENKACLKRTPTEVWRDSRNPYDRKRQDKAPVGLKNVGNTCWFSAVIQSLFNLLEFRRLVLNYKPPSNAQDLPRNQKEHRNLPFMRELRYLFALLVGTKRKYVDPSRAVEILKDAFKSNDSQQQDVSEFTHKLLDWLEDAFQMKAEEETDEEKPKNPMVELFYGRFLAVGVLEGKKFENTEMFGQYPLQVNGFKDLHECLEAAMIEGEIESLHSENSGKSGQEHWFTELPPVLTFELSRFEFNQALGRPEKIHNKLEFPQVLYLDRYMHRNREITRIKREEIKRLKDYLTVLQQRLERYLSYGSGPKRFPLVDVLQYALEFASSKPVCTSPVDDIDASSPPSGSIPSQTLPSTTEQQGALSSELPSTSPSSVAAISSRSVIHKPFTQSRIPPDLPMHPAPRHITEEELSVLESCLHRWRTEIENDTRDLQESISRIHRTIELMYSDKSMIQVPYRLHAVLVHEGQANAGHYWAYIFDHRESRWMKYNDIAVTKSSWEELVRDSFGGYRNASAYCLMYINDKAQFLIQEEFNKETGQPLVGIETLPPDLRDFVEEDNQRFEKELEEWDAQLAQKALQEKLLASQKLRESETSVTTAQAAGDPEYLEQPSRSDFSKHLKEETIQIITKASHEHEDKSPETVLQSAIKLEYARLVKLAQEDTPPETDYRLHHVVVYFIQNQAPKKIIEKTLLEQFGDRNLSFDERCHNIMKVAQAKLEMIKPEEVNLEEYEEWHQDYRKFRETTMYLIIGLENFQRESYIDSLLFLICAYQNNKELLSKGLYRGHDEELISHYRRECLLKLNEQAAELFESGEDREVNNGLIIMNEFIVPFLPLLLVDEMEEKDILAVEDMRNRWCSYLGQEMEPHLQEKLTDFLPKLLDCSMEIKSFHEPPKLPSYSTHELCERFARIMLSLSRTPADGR
In short: as §1

USP28 = target: T3, USP28 (UniProt Q96RU2)
T3 sequence (whole entry): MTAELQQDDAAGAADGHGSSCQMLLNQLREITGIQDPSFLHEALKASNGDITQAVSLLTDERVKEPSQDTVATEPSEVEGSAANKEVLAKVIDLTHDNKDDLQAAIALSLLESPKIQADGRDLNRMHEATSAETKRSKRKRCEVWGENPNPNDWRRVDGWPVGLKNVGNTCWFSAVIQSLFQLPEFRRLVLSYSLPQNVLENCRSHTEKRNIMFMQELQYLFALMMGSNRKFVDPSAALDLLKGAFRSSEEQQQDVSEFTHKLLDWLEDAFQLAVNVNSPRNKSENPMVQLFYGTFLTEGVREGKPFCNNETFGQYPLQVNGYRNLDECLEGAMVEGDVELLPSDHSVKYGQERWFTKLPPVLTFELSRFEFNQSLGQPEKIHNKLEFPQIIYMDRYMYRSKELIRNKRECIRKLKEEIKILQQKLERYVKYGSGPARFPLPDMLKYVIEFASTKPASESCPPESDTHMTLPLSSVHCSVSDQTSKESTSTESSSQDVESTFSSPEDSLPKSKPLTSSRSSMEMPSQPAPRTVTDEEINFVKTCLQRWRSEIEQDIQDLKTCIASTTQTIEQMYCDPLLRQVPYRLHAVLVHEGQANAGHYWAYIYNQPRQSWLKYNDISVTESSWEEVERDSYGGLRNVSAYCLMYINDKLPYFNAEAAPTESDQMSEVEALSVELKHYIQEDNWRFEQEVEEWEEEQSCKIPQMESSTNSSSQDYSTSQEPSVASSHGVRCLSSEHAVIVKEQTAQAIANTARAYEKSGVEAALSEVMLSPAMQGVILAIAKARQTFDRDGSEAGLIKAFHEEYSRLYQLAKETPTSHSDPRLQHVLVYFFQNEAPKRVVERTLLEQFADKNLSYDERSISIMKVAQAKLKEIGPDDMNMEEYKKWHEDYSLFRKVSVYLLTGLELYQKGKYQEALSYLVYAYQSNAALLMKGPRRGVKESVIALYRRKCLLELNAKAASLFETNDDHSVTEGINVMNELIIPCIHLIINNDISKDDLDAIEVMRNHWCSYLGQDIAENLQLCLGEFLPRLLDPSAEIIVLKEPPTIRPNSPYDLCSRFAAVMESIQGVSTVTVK
In short: as §1

Measured: log2 ratio of Biotin-Ahx-Ub-VS probe labelling

USP24, sequence (Q9UPU5 whole entry): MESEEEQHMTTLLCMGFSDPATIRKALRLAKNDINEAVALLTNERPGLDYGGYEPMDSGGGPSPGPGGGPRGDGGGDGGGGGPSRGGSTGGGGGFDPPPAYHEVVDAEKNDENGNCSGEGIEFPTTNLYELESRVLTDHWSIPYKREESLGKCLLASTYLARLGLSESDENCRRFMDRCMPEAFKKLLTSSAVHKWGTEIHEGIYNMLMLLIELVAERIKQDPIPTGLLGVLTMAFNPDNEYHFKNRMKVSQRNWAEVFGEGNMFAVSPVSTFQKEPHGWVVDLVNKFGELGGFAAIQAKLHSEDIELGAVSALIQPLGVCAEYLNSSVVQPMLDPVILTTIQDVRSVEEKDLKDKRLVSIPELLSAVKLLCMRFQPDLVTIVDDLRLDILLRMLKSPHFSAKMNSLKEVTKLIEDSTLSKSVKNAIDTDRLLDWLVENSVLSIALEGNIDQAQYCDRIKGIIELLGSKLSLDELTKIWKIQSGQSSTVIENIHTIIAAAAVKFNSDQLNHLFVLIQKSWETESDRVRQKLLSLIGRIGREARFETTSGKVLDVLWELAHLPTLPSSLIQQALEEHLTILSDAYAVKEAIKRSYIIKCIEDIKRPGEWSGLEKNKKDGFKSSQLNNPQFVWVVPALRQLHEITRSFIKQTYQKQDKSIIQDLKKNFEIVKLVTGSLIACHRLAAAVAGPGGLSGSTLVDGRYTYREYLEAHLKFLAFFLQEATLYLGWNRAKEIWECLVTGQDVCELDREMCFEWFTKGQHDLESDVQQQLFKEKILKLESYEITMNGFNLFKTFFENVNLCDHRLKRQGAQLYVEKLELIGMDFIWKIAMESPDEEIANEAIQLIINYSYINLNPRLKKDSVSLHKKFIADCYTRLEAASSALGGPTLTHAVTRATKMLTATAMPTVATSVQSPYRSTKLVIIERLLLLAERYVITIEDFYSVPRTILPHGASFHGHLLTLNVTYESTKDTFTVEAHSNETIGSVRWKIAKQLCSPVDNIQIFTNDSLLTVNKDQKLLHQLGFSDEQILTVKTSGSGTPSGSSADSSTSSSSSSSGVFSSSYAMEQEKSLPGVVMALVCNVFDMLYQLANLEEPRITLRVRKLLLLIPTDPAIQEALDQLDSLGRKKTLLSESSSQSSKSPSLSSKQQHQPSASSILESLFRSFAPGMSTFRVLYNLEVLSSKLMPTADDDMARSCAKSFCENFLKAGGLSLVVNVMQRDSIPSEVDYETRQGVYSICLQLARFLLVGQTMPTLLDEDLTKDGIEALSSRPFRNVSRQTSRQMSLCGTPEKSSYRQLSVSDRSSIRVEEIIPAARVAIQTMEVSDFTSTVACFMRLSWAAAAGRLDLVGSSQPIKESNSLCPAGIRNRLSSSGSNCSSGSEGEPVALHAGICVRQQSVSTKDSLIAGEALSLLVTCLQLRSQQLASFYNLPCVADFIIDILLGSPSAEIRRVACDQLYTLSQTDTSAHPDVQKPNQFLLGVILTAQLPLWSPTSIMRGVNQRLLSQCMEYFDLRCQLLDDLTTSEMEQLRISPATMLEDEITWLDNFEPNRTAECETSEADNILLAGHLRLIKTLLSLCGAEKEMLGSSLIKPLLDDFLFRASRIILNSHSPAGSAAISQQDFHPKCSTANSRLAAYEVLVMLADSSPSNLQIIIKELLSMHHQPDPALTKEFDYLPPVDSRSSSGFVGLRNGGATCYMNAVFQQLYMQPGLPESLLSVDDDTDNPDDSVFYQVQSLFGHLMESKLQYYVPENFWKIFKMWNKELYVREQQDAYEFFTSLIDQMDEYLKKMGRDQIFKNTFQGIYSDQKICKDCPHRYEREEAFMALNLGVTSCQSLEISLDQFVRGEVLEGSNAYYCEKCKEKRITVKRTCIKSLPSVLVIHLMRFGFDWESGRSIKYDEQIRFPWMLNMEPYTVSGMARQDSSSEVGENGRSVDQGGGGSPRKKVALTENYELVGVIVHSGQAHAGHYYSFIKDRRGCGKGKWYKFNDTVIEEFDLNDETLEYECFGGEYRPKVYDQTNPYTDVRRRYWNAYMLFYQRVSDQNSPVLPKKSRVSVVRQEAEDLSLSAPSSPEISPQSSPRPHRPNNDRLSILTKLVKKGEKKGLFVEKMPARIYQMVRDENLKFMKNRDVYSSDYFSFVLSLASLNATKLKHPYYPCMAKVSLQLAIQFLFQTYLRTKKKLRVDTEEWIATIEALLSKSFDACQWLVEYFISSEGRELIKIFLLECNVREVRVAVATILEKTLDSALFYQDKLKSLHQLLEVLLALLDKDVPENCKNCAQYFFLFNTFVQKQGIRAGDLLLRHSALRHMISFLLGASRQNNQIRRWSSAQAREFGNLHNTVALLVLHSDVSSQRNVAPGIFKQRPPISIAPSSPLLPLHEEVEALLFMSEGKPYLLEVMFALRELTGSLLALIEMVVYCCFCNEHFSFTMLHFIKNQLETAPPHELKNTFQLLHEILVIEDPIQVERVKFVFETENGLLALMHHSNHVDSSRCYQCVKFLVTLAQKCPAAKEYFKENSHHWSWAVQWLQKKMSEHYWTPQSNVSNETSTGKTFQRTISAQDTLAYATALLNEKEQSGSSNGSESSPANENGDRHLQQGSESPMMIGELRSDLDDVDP

O=C(CCl)NCCc1ccc2c(c1)OCCO2
inactive: USP19 -0.254 | USP24 -0.665 | USP25 -0.794 | USP28 -0.745

From the supplement of paper PMC11732987, “Enantioselective OTUD7B fragment discovery through chemoproteomics screening and high-throughput optimisation” (Communications Chemistry, 2025)
